# From ChEMBL document CHEMBL4513216, “Probing the Open Global Health Chemical Diversity Library for Multistage-Active Starting Points for Next-Generation Antimalarials” (ACS Infect Dis, 2020)
# Among all 69,000 compounds or so, about 8,600 (12%) showed an effect of 50% or more. Many of the other results were omitted from the sample, so strong results are more common in it than they were.
# Tested on: Plasmodium berghei
# Experiment: Screen against P. berghei liver stage (PbLuc), transformed with Luciferase, at 10uM
# Type: functional, HepG2
# Settings: tested at 10 uM
row,Compound,INHIBITION [%]
1,CN(CCc1ccccn1)C(=O)Nc1cccnc1N1CCCC1,44.7
2,Clc1cncc(NCc2cccc(COC3CCOCC3)c2)n1,-16.8
3,O=c1cc(N2CCCCC2)cnn1C[C@H](O)CO,2.7
4,CN1C(=O)C(c2ccccc2)CC12CCN(CCO)CC2 (stereo not given),-9.26
5,Cc1ccccc1N1CCN(c2nc(N(C)C)nc3c2CCNC3)CC1,88.5
6,O=C(CC1CCCC1)Nc1ccc(-n2cc(Cl)cn2)nc1,-18.8
7,CCCN(C(=O)c1ccncc1)c1nc2c(s1)CCc1c-2cnn1C,46
8,CCn1cc(CN2CCCC(c3[nH]ncc3-c3ccc(F)cc3)C2)cn1 (stereo not given),9.52
9,CC(=O)c1c(C)nn(S(=O)(=O)c2ccc(C)cc2)c1C,-15.5
10,Cc1ccoc1C(=O)NCCS(=O)(=O)N1CCSCC1,4.52
11,Cc1noc([C@H]2C[C@@H]3CCN(C(=O)N(C)C)C[C@H]3O2)n1,54.6
12,O=C(NC1CC1)N1CCN(c2cnccn2)CC1,-11.4
13,CC(C)(C)C(=O)CN1Cc2ccccc2NCCC1=O,10.9
14,CCc1ccccc1Nc1noc2c1CN(C(=O)C1CCCO1)CC2 (stereo not given),-9.32
15,Cc1ccc(CNC(=O)NC2CCCc3c2cnn3CCO)cn1 (stereo not given),53.4
16,Cc1noc(-c2cccnc2N(C)Cc2cscn2)n1,68.8
17,Cc1cc(C(=O)N(CC2CCCO2)c2ccncc2)c(C)o1 (stereo not given),26.4
18,CCN(C(=O)Cn1cc(NC(=O)C(C)(C)C)cn1)c1ccccc1,7.65
19,O=C(c1ccco1)N1CCC(n2nc(-c3cccs3)ccc2=O)CC1,5.11
20,CC(=O)N1CCCn2nc(CNS(=O)(=O)Cc3ccccc3)cc2C1,-3.83
21,Cc1ncsc1C(=O)Nc1ccccn1,25.2
22,O=C(CN1C(=O)c2ccccc2CS1(=O)=O)c1ccc(Cl)cc1,55.4
23,O=C(NCCNc1ccccn1)Nc1cc(C(F)(F)F)c[nH]c1=O,7.4
24,CN1C(=O)C2(CC(=O)Nc3c2cnn3C(C)(C)C)c2c(Cl)cccc21 (stereo not given),5.58
25,CCn1ccnc1CN(C)C(C(=O)O)c1ccc(C(C)(C)C#N)cc1 (stereo not given),42.8
26,Cc1nc(-c2ccccc2)sc1CNC1CCc2ncnn2C1 (stereo not given),8.64
27,CCn1nc(C)c(C(C)NC(=O)c2cnc(N(C)C)nc2C)c1C (stereo not given),10.3
28,CN(C)C(=O)N1Cc2nnn(CC3CC3)c2C(COCC2CC2)C1 (stereo not given),-0.284
29,CNc1cc(N2CCCC2CNCc2ccc(C)o2)ncn1 (stereo not given),-0.448
30,Fc1cccc(CN2CCN(Cc3cscn3)CC2)c1,36.7
